Screening results (PubChem BioAssay)
Compounds with a hit are over-represented: about 2.4% of the library has one in this group of screens.
LT uptake inh – anthrax lethal toxin internalization inhibition | Cells, anthrax lethal toxin internalization, FRET ratio (460/530) | Potency, µM (top dose mostly 40 µM), inactives show at the top dose activity change, negative = inhibition, usual class: inhibitors | hit rate 0.67% among 70,000 | AID 912; also: % is scaled to controls: 0 for no effect and ±100 for the full control effect; nearly all actives have a fitted effect of over 50% in size
AmpC inh no det – blocks E. coli AmpC beta-lactamase in absence of detergent. Potency, µM (series often up to 28.7 µM), for inactives: at the highest dose activity change, negative = inhibition. AID 585. hit rate 1.8% among 71,000. AmpC nitrocefin hydrolysis, absorbance 480 nm, no detergent. P00811; also: % of control where 0% means no effect
Target sequence (P00811 whole entry, looked up): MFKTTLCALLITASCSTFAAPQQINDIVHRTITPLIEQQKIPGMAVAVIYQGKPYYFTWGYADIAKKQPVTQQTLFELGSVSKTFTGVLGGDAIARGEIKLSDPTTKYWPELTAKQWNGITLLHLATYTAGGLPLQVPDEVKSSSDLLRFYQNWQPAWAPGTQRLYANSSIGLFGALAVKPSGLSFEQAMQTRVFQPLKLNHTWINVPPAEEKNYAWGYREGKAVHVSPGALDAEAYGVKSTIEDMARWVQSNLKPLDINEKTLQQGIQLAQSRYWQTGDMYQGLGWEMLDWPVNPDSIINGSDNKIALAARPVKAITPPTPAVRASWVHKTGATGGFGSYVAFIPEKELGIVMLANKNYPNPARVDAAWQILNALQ
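Enzyme, pH 7.0 phosphate. Compound titrations were pre-incubated with AmpC for 15 min at room temperature before nitrocefin (stock 800 uM) addition; product formation was recorded at 480 nm every 20 s for 4 min.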
Prx2 Sm inh – blocks S. mansoni peroxiredoxin 2 enzymatic activity | hit rate 0.07% among 65,000 | Potency, µM | S. mansoni Prx2 activity coupled to TGR/GSH (TGR is thioredoxin glutathione reductase), NADPH fluorescence loss, qHTS | AID 448
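Enzyme mix: 100 uM NADPH, 25 nM TGR, 700 uM GSH, 50 nM Prx2 in 100 mM phosphate pH 7.4, 10 mM EDTA, 0.01% Tween-20. 15 min RT with compound; NADPH/GSH added, H2O2 starts reaction; NADPH fluorescence read 8 min.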
AmpC det inh – inhibitors of E. coli AmpC beta-lactamase with detergent; P00811; purified AmpC, nitrocefin hydrolysis with detergent; Potency, µM (doses to about 28.7 µM), for the others: top-dose activity change, negative = inhibition; hit rate 0.09% among 71,000; active = well fitted curve in the direction sought with a large enough effect; inconclusive = small, poorly fitted or top-dose-only effect; also: % is scaled to controls: 0 for no effect and ±100 for the full control effect
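E. coli AmpC (5.3 nM) in 20 mM phosphate pH 7.0 with 0.01% Triton X-100, preincubated 15 min RT with compound; nitrocefin (2 uL of 800 uM stock) hydrolysis followed by 480 nm absorbance every 20 s over 4 min.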
* marks the source's active call; other numbers are inactive results; u = inconclusive; x = no result shown; ! = not active in a repeat; [ ] = remark or other dose. Unless noted, calls follow the shape of the full dose curve. Potency is read from the fitted curve at half-maximal effect.

SMILES	LT uptake inh	AmpC inh no det	Prx2 Sm inh	AmpC det inh
CCOC(=O)N1CCC(NC(=O)C2CCCN(S(C)(=O)=O)C2)CC1 (stereo not drawn)	u	-5.9%	>57	-4.4%
COc1ccc(-n2c(Cc3cc(=O)[nH]c(=O)[nH]3)nnc2SCc2ccccc2)cc1	3.4%	3.98µM*[single pt active]	>57	9.5%
NC(=O)CN1C[C@@H](O)CC1=O	2.2%	17.9%	>57	-4.1%
COCCN(CCOC)c1nc(C)nc2c1nc(-c1ccccc1)n2CCN(C)C	-9.7%	65.2%	x	11.5%
Cc1nc2ccc(S(=O)(=O)NC(C(=O)Nc3nccs3)C(C)C)cc2s1 (stereo not drawn)	-10.9%	3.98µM*[single pt active]	>57	9.3%
CCc1ccc(NC(=O)c2cc(CC(C)C)on2)cc1	-29.1%	3.98µM*[single pt active]	>57	12.3%
Cn1c(=O)oc2cc(S(=O)(=O)N3CCCC(C(=O)NCc4ccc5c(c4)OCO5)C3)ccc21 (stereo not drawn)	24.3%	3.98µM*[single pt active]	>57	10.6%
O=c1cc(-c2ccccc2)oc2cc(O[C@H]3O[C@H](CO)[C@@H](O)[C@H](O)[C@@H]3O)c(O)c(O)c12	u	-3.4%	>57	-1.0%
CC(=O)O/C(=C1/C[C@H]2[C@@H]3CC=C4C[C@@H](OC(C)=O)CC[C@]4(C)[C@@H]3CC[C@]2(C)C1=O)C(F)(F)F	u	-4.7%[5.75 µM]	>57	-4.2%[5.75 µM]
O=c1oc2c(O)c(O)cc3c(=O)oc4c(O)c(O)cc1c4c23	u	7.94µM*	>57	u
C[C@H]1[C@H](C)CC[C@@]2(C(=O)O)CC[C@]3(C)C(=CC[C@@H]4[C@@]5(C)CC[C@H](O)C(C)(C)[C@@H]5CC[C@@]43C)[C@@H]12	7.94µM*	1.1%	>57	-1.2%
O=C(Cn1nc(Cc2ccncc2)c2ccccc2c1=O)N1CCc2ccccc2C1	-1.5%	3.98µM*[single pt active]	>57	10.8%
NC(N)=N/N=C(/c1ccccc1)c1ccc(O)cc1O	-2.2%[8 µM]	-7.1%[5.75 µM]	>57	-1.0%[5.75 µM]
CCOC(=O)N1CCN(c2c(NCc3ccccn3)c(=O)c2=O)CC1	-14.3%	3.98µM*[single pt active]	>57	14.9%
c1ccc(CC2CCN(c3nc4ccccc4n4nnnc34)CC2)cc1	-7.6%	12.6µM*	>57	12.0%
COc1ccccc1NC(=O)N1CCN(c2ccccn2)CC1	5.6%	3.98µM*[single pt active]	>57	12.6%
CN1CCN(CCCN2c3ccccc3Sc3ccc(C(F)(F)F)cc32)CC1	10µM*!	29.3%[5.75 µM]	>57	0.1%[5.75 µM]
Cc1cccc(-c2nc(CS(=O)CC(=O)N3CCCCC3)c(C)o2)c1 (stereo not drawn)	-3.1%	3.98µM*[single pt active]	>57	16.5%
Cn1nc(-c2ccc(Cl)cc2)c2cc(C(=O)NCCCN3CCOCC3)sc21	2.51µM*	123.5%	>57	12.7%
Cc1ccc2[nH]c(=O)c(CN(CCc3ccccc3)C(c3nnnn3Cc3ccco3)C(C)C)cc2c1 (stereo not drawn)	u	5.01µM*	>57	5.6%
COc1cc(NC2c3ccccc3C(=O)N2c2ccc(C)cn2)cc(OC)c1OC (stereo not drawn)	5.8%	75.8%	>57	12.9%
Cc1ccc(-c2nc(CS(=O)CC(=O)NCCN3CCOCC3)c(C)o2)cc1 (stereo not drawn)	-3.8%	3.98µM*[single pt active]	>57	7.1%
Cc1cccc(CNc2ccnc(-c3cccc(C#N)c3)n2)c1	5.01µM*	29.4%	>57	-2.6%
Cc1ccc2nc(NC(=O)C3CCCN(S(=O)(=O)c4cnc[nH]4)C3)sc2c1 (stereo not drawn)	u	2.3%	>57	3.1%
Cc1ccc(C2CC(=O)N3CN(c4ccc(Br)cc4)CSC3=C2C#N)o1 (stereo not drawn)	u	12.6µM*[single pt active]	>57	-5.8%
SMILES	LT uptake inh	AmpC inh no det	Prx2 Sm inh	AmpC det inh
COc1ccc2c(c1)OC13CCN(C)CC1C2C(C(=O)c1ccc(F)cc1)C(=O)N3 (stereo not drawn)	-17.7%	3.98µM*[single pt active]	>57	16.3%
NC(=O)CI	0.5%	12.6µM*	u	-11.6%
COC(=O)c1ccc(-c2nc(-c3cccs3)no2)cc1	-15.8%	3.98µM*[single pt active]	>57	13.7%
O=C(NCCCN1CCOCC1)c1c(O)c2ccccc2[nH]c1=O	3.1%	23.9%	>57	-3.0%
O=C(CN1C(=O)C2C3C=CC(C3)C2C1=O)Nc1ccc2nccnc2c1 (stereo not drawn)	7.1%	3.98µM*[single pt active]	>57	12.9%
C=C(C)c1cccc(C(C)(C)NC(=O)N2CCN(c3ccccn3)CC2)c1	-22.4%	3.98µM*[single pt active]	>57	13.7%
O=C(Cn1ncc2c(=O)oc3ccccc3c21)N1CCN(C(=O)c2ccco2)CC1	-4.2%	4.7%	u	-1.8%
CCCCCCCCCCCCCCCCCC(=O)NC[C@@H](COP(=O)([O-])OCC[N+](C)(C)C)OCC	u	146.1%	u	-13.3%
Cc1ncc(CO)c2cc(S(=O)(=O)c3ccc(F)cc3)c(=O)oc12	0.2%	3.98µM*[single pt active]	17*	13.2%
COc1cccc(-c2cncnc2-n2ccnc2)c1	7.7%	-16.0%	>57	-10.9%
CCN(CC)CCNC(=O)c1cc2c(-c3ccc(Cl)cc3)nn(C)c2s1	10µM*	3.98µM*[single pt active]	>57	5.5%
Cc1ccccc1-c1ccc2ncnc(N(C)C)c2c1	-18.1%	77.2%	>57	5.8%
Cc1c(C)n(C)c2ccc(C(=O)NCc3cccs3)cc12	u	3.98µM*[single pt active]	>57	15.4%
C[C@@H]1/C=C\CC(=O)OC[C@H](C)C(=O)N[C@@H](Cc2ccccc2)C(=O)OC1	-1.1%[8 µM]	x	x	x
N#Cc1c(N2CCCC2)nc(N)c2c(N)nc(N3CCCC3)cc12	-15.3%	51.4%	>57	8.2%
COC(=O)c1ccc(CSc2nc3scc(-c4cccs4)c3c(=O)[nH]2)o1	-2.1%	12.6µM*	>57	-5.1%
COc1ccccc1NC(=O)CSc1nnc(Cn2c(=O)sc3ccccc32)n1C	-8.1%	3.98µM*[single pt active]	>57	9.3%
CN=C1N[C@H](c2ccccc2)N(c2ccccc2)S1	25.1µM*	10.1%	>57	-3.4%
COc1cc2c(=O)n(Cc3ccco3)c(=O)n(CC(=O)c3ccc(Br)cc3)c2cc1OC	-0.4%	106.4%	>57	-2.4%
COc1ccc(-n2c(=O)c(C)nc3cnc(N(C)C)nc32)cc1	10µM*	20.4%	>57	-0.1%
N/C(CC/C(N)=N/O)=N\O	u	4.1%[5.75 µM]	>57	-2.7%[5.75 µM]
O=C(CSc1nnc(Cc2ccccc2)o1)N1CCCc2ccccc21	3.9%	28.0%	>57	12.1%
CN1CCN(C2=C(Cl)C(=O)N(c3cccc(Cl)c3)C2=O)CC1	0.3%	-12.8%	x	6.2%
NC1=N[C@H](c2ccc(Cl)cc2)N(c2ccc(S(N)(=O)=O)cc2)C(N)=N1	u	-6.4%[5.75 µM]	>57	-0.9%[5.75 µM]
C[C@]12CC[C@H](O)C[C@@H]1CC[C@H]1[C@H]2CC[C@]2(C)[C@H](C(=O)CO)CC[C@@H]12	u	19.2%	>57	-0.5%
SMILES	LT uptake inh	AmpC inh no det	Prx2 Sm inh	AmpC det inh
O=C1c2ccccc2C(O)(O)[C@@]1(O)[C@]1(O)C(=O)c2ccccc2C1(O)O	u	-1.2%[5.75 µM]	u	-2.0%[5.75 µM]
CCOCC(=O)Nc1ccc2c(c1)OCCO2	-5.0%	10.5%	>57	-2.8%
CC1CCCN(S(=O)(=O)c2ccc(NC(=O)Cn3nnc(-c4ccccc4F)n3)cc2)C1 (stereo not drawn)	-25.9%	15.8µM*	>57	15.1%
Cc1cc(N2CCCN(C)CC2)nc2cc(Cl)ccc12	10µM*	37.1%	x	5.8%
NC(=O)SCC(=O)Nc1cccc(Cl)c1	8.0%	7.94µM*	x	8.1%
CC(C)N(Cc1nc2ccccc2[nH]1)C(C)C	-9.7%	3.98µM*[single pt active]	>57	9.5%
CCCCCCCCCCCCCCCCOC[C@@H](COCC(F)(F)F)OP(=O)(O)OCO	u	169.2%	>57	-9.9%
